ATXN2 expr inh: Primary qHTS for Inhibitors of ATXN expression. HEK-293 ATXN2-luciferase reporter, luminescence, 24 h. Potency, µM (doses to about 57 µM), inactives show at the top dose activity change, negative = inhibition, actives largely listed as inhibitors. actives 0.72% (n = 360,000). AID 1745845, 2022; further: on the % scale 0 is the no-effect control and ±100 the full control effect; nearly all actives have a fitted effect of over 55% in size
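qHTS (up to 57 uM final) was run with 24 h compound exposure of reporter cells at 37 °C. Each well was multiplexed: SteadyGlo luminescence measured ATXN2-luciferase expression after a fluorogenic Gly-Phe-AFC viability readout (25 uM final).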
HepG2 tox: qHTS for Inhibitors of TGF-b: Cytotox Counterscreen. HepG2 CAGA-GFP viability, ATP luminescence, 18 h. Potency, µM (doses to about 46.1 µM), for inactives: at the top dose activity change, negative = cytotoxicity, most hits filed as cytotoxic. actives 0.76% (n = 410,000)
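HepG2 CAGA-GFP cells (1000/well, DMEM with 1% FBS) received compound, then TGF-beta at 500 pg/mL final, and were incubated 18 hours at 37 degrees C. Viability was read by CellTiter-Glo luminescence. Media-only wells were set as complete cell-killing and DMSO as no toxicity.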
ATXN viability: Viability Counterscreen for Primary qHTS for Inhibitors of ATXN expression. S2 cells (HEK-293 line with an ATXN2-luciferase reporter) viability, CellTiter-Fluor protease fluorescence, 24 h. actives 0.49% (n = 400,000). Potency, µM (titrated, usually from 56.7 µM), usual class: cytotoxic. AID 651635, 2014; further: nearly all actives have a fitted effect of over 40% in size
HT1080 IDH1KD tx: qHTS for induction of synthetic lethality in tumor cells producing 2HG: qHTS for the HT-1080-IDH1KD cell line | actives 2% (n = 360,000) | HT-1080 IDH1 knockdown viability, ATP luminescence, 48 h | Potency, µM (top dose mostly 46.1 µM), inactives show at the highest dose activity, negative = toxicity, hits mostly cytotoxic;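 further: 0% = DMSO wells and -100% = cell-free medium wells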
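% activity derives from luminescence (CellTiter-Glo), normalised to DMSO and no-cell wells. HT-1080-IDH1KD cells, 750/well, had 48 h compound exposure at 37 °C.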
TGFb inhibitor: qHTS for Inhibitors of TGF-b | actives 1.2% (n = 410,000) | Potency, µM (top dose mostly 46.1 µM), inactives show at the top dose activity, negative = inhibition, actives largely listed as inhibitors | HepG2 CAGA-GFP TGF-b/SMAD3 reporter, GFP fluorescence, 18 h; TGF-beta stimulated, 500 pg/mL final; further: on the % scale 0 is the no-effect control and ±100 the full control effect; nearly all actives have a fitted effect of over 65% in size
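Cell-based qHTS in HEPG2 carrying a CAGA-GFP Smad reporter; compounds added before 500 pg/mL final TGF-beta, 18 h incubation at 37 degrees C, GFP fluorescence quantified per cell by imaging cytometry.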
HT1080NT lethal: qHTS for induction of synthetic lethality in tumor cells producing 2HG: qHTS for the HT-1080-NT fibrosarcoma cell line. HT-1080-NT fibrosarcoma viability, CellTiter-Glo ATP luminescence, 48 h. Potency, µM (doses to about 46.1 µM), for inactives: at the highest dose activity, negative = less viability, hits mostly cytotoxic. actives 1.6% (n = 360,000). AID 686970, 2013;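 further: NT is the 2HG producing partner of a matched IDH1 knockdown line; 0% = DMSO-treated cells and -100% = media-only wells without cells; nearly all actives have a fitted effect of over 55% in size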
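HT-1080-NT; 750 cells/well; 5% FBS RPMI; 48 h compound, 37 degrees C; CellTiter-Glo luminescence; curve fitting and curve-class assignment.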
Active calls of the source: *; i = inactive; ? = inconclusive; · = no result shown; ! = not active in a repeat; [ ] = dose if it differs, or a comment. In the library only some 3.8% were active in any assay of this set; here they are far more common. The call rests on the fitted dose curve; in most records, active means well fitted curve in the direction sought with a large enough effect; inconclusive means small, poorly fitted or top-dose-only effect, or another doubt; inactive means no such curve, though single readings can be large; an effect the other way counts as inactive or inconclusive. Potency means the concentration at half of the fitted maximal effect.

SMILES	ATXN2 expr inh	HepG2 tox	ATXN viability	HT1080 IDH1KD tx	TGFb inhibitor	HT1080NT lethal
CCOC(=O)C1=C(C)NC2=C(C(=O)CC(c3cccs3)C2)C1c1cccs1 (stereo not drawn)	-19.8%	-11.9%	?	14.6µM*	?	?
COc1c(Cl)cc(C(=O)Nc2cc(-c3nc4ccccc4[nH]3)ccc2C)cc1Cl	?	-36.7%	10µM*	·	?	·
O=C(Nc1ccccc1)C(Cc1ccccc1)N1Cc2ccccc2C1=O (stereo not drawn)	·	4.0%	·	·	-2.0%	·
COc1ccc2nc(SCc3ncc(C)c(OC)c3C)[nH]c2c1	5.0%	·	i	·	·	·
CCOC(=O)COc1cccc2c(=O)n(CC(=O)NCc3ccc4c(c3)OCO4)ccc12	-7.5%	-2.8%	i	?	-3.4%	4.61µM*
Cc1ccc(N=Cc2c(C)[nH]n(-c3nc4ccccc4[nH]3)c2=O)cc1	?	0.398µM*	i	3.26µM*	-6.5%	2.91µM*
CCOC(=O)c1ccc2nc(NC(=O)C(C)C)sc2c1	46.5%	-28.1%	i	1.7%	?	-0.8%
CCOC(=O)c1cc(C)nc(Sc2ccc(C)cc2)c1C#N	-3.0%	20.7%	i	20.6µM*	27.4%	?
COc1ccc(C(C)NCCC(c2ccc(OC(C)C)cc2)c2ccccc2OC)cc1 (stereo not drawn)	?	12.6µM*	·	?	11.2µM*	14.6µM*
CCOC(=O)C1=C(N)Oc2cc(O)ccc2C1c1ccc(C)cc1 (stereo not drawn)	-25.6%	-54.8%	i	20.6µM*	?	?
COc1ccc(C(=O)O/N=C2\C(=O)N(C)c3ccccc32)cc1	·	6.2%	i	6.6%	-0.5%	-0.5%
COc1ccc(CCNCCC(c2ccccc2)c2ccccc2)cc1OC	·	12.6µM*	?	-28.7%	?	-28.9%
C=C1C(=O)[C@]23C[C@H]1CCC2[C@@]1(C)C(C[C@@H]3O)[C@](C)(C(=O)O)C[C@H](O)[C@@H]1O (stereo partly drawn)	2.6%	-1.6%	i	-1.8%	-3.8%	27.6%
Cc1nn(-c2ccccc2)c(C)c1/C=N/NC(=O)c1cc(C(C)(C)C)[nH]n1	0.8%	-8.1%	i	-8.9%	-9.7%	-6.0%
COc1ccc(-c2cc3nc4n(c(=O)c3s2)CCC4)cc1	5.01µM*	-38.2%	i	0.1%	15.4%	1.8%[9.24 µM]
CCCC(=O)N1CCN(c2ccc(NC(=O)c3ccc(Br)o3)cc2)CC1	13.5%	-2.1%	i	8.7%	-2.0%	19.4%
COc1cc(/C=N/Nc2nn3cnnc3c3ccccc23)ccc1O	15.3%	-33.2%	i	5.62µM*	1.4%	?
c1ccc(-c2nc(NCCCn3ccnc3)c3oc4ccccc4c3n2)cc1	?	20µM*	?	?	?	?
CC(C)=CCC/C(C)=C/CNC(=O)C[C@H]1C[C@H](C(=O)N2CCCCC2)[C@@]2(C)c3[nH]c4cc(CCC(=O)N(C)C)ccc4c3CCN2C1=O	?	-46.9%	31.6µM*	-21.2%	?	-2.3%
Cc1c(-c2nsc(NC(=O)c3cccs3)n2)nnn1-c1ccc(Br)cc1	?	-37.1%	31.6µM*	·	-25.8%	·
O=c1c2ccccc2nc(/C=C/c2cc(Br)ccc2O)n1CCO	·	12.6µM*	i	-17.5%	?	-13.2%
CC(C)c1c(C(=O)N/N=C/c2ccc(C(F)(F)F)cc2)nnn1-c1nonc1N	-15.2%	-16.9%	i	25.9µM*	?	?
CCc1ccc(-c2cn3nc(C)c(C)nc3n2)cc1	5.01µM*	-7.1%	·	2.1%	-13.2%	-0.7%
COc1ccc(Nc2ncc3c(n2)CCN(Cc2cccc(F)c2F)C3)c(OC)c1	1.8%	-1.9%	i	·	-12.2%	·
O=C(NCC1Cc2cccc(-c3cnccn3)c2O1)C1COc2ccccc2O1 (stereo not drawn)	·	·	i	·	·	·
SMILES	ATXN2 expr inh	HepG2 tox	ATXN viability	HT1080 IDH1KD tx	TGFb inhibitor	HT1080NT lethal
CCCCCCC[C@@H](C/C=C/CCC(=O)N(C)C/C(=C/Cl)C/C(=C\C(=O)N1C[C@H](O)CC1=O)OC)OC	?	-104.0%	?	?	15.8µM*	23.1µM*
COC(=O)N1C(=O)[C@@](Cc2ccccc2)(c2ccccc2)N1C(=O)OC	?	-96.9%	?	-11.6%	7.94µM*	-23.9%
COc1ccc2c(c1)-c1nc(-n3ncc(C(=O)NCC4CCCN(C)C4)c3C3CC3)ncc1CC2 (stereo not drawn)	·	·	i	·	·	·
C[C@H](CCC(=O)O)[C@H]1CC[C@H]2[C@H]3[C@@H](CC[C@]12C)[C@@]1(C)CC[C@@H](O)C[C@H]1C[C@@H]3O	-2.2%	·	·	·	·	·
COc1ccccc1C(=O)Nc1nnc(CCc2ccccc2)s1	-6.7%	-3.4%	i	6.51µM*	-9.1%	7.31µM*
CCN(C(=O)c1cc2c(s1)-c1ccccc1OC2)c1cc(Cl)ccc1OC	-20.1%	-19.5%	i	·	8.91µM*	·
COc1ccc(S(=O)(=O)Nc2cccc3cccnc23)cc1	·	-32.9%	·	·	7.08µM*	·
Cc1c(C(=O)Nc2ccc(F)c(F)c2)oc2ccc(S(=O)(=O)N(C)C3CCCCC3)cc12	·	-0.4%	·	·	?	·
Cc1noc(C)c1CSc1nc2ccccc2c(=O)n1-c1ccc(F)cc1F	-13.8%	-9.5%	i	16.4µM*	6.0%	?
CSc1ccc(/C=C/C(=O)c2ccc(NC(=O)Cc3ccccc3)cc2)cc1	-12.0%	-24.6%	i	15.8µM*	-15.6%	?
O=C(NCc1cccc(F)c1)c1ccc(CN2CC(=O)N3CCCCC3C2=O)cc1 (stereo not drawn)	6.7%	-20.5%	i	·	-14.2%	·
Fc1cccc(Cc2c(-c3ccco3)nc3ccc(Cl)cn23)c1	-1.7%	-50.6%	·	?	?	?
COc1cc(NC(=O)COc2ccccc2Cl)ccc1NC(=O)c1cccs1	6.2%	-41.7%	i	-15.8%	-9.2%	-4.8%
Cc1cccc2c1NC(=O)C2(c1ccc(O)cc1)c1ccc(O)cc1	8.0%	-1.2%	i	0.0082µM*	14.4%	0.0082µM*
COc1cc(C2c3cc4c(cc3CC3COC(=O)N32)OCO4)cc(OC)c1OC (stereo not drawn)	4.6%	-2.1%	?	1.03µM*	-13.8%	1.3µM*
O=c1cc(-c2ccccc2)nc(Cc2c(Cl)cccc2Cl)[nH]1	6.9%	2.6%	i	11.8%	0.0%	12.5%
COC(=O)c1ccccc1NC(=O)c1cc[n+](C)cc1	1.1%	5.62µM*	i	2.2%	0.0%	-2.0%

Bioassay records from PubChem.
